The record followed here is PubChem BioAssay (NCATS).

Records with an inconclusive call do not appear. Activity calls are given as the source filed them. Unless noted, the call rests on the fitted dose curve; in most records, active means well fitted curve in the direction sought with a large enough effect; inconclusive means small, poorly fitted or top-dose-only effect, or another doubt; inactive means no such curve, though single readings can be large; an effect the other way counts as inactive or inconclusive.

The nature of experiment [1]: Confirmatory qHTS for VERO E6 Cytotoxicity Assay: Counterscreen for SARS-CoV-2 CPE Assay (AID 1508605; calls by dose curve; further: on the % scale 0 is the no-effect control and ±100 the full control effect; nearly all actives have a fitted effect of over 60% in size).
Experiment [2] in a line: Confirmatory qHTS for activators (rescue) of SARS-CoV-2 Cytopathic Effect (CPE) (AID 1508606; calls by dose curve; further: 0% is about no effect; nearly all actives have a fitted effect of over 70% in size).
Experiment [3] can be described thus: Primary qHTS for inhibitors of La Crosse Virus (LACV) - induced cell death in SH-SY5Y cells (AID 1508616).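 Further: top concentration of the series differs between compounds; 0% = infected DMSO wells and 100% = uninfected DMSO wells; higher means more rescue of cells from virus-induced death.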 The essentials:
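Readout was luminescence from ATPLite 1step added after a 6-day LACV infection (0.01 MOI) of SH-SY5Y cells that had received pin-transferred compound 24 hr after seeding.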
In general terms: Quantitative high-throughput screening tests each substance at several concentrations.

Experiment [4] deals with Calcium and integrin-binding protein 1 (Homo sapiens) (UniProt Q99828). Briefly: Validation qHTS for Identification of Calcium Integrin Binding protein 1 (CIB1) Competitor (AID 1508618). Further: potency means the concentration at half of the fitted maximal effect. On activity change, negative = inhibition: on the % scale 0 is the no-effect control and ±100 the full control effect. The method, boiled down:
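CIB1-GST (1 uM final) incubated 15 min at room temperature with compounds (up to 114 uM), then FITC-labelled alphaIIb peptide (100 nM) added. FP read (Ex 480/Em 540) after 15 min, pH 7.4 buffer containing 5 mM CaCl2.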

Experiment [5] in a line: Primary qHTS for small molecule stabilizers of the endoplasmic reticulum resident proteome: Secreted ER Calcium Modulated Protein (SERCaMP) assay (AID 1508630). Further: on the % scale 0 is the no-effect control and ±100 the full control effect. The method, boiled down: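 GLuc-SERCaMP-expressing SH-SY5Y cells, pretreated 16 h with compound, are challenged with thapsigargin to empty ER calcium stores; after 4 h, coelenterazine is added directly to the medium and luminescence is imaged.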

A short description of experiment [6]: Confirmatory qHTS to identify inhibitors of SARS-CoV-2 cell entry (AID 1645844; calls by dose curve; further: potency means the concentration at half of the fitted maximal effect; nearly all actives have a fitted effect of over 45% in size). The following applies: SARS-CoV-2 pseudotyped particle cell entry, luciferase. The method, boiled down: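 HEK293-ACE2 cells were pretreated 1 h with compound, then infected with MLV-based pseudoparticles bearing C-terminally truncated Wuhan-Hu-1 spike for 48 h at 37C; luciferase luminescence normalized to spike PP and bald PP wells.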

Experiment [7] is described as follows: VSVG counterscreen qHTS to identify inhibitors of SARS-CoV-2 cell entry (AID 1645847; calls by dose curve; further: potency means the concentration at half of the fitted maximal effect; nearly all actives have a fitted effect of over 65% in size). The settings on record: VSV-G pseudotyped particle entry, luciferase. The method, boiled down: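 Luminescence read after 48 h infection at 37 C with VSV-G-pseudotyped MLV particles, following 1 h compound exposure of Expi293F cells stably expressing human ACE2; scaled between bald particle and VSV-G particle wells.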
(In general: Counterscreens check selectivity or assay interference.)

Experiment [8] is described as follows: Counterscreen qHTS for small molecule stabilizers of the endoplasmic reticulum resident proteome: GLuc-NoTag assay (AID 1508627).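 Further: SH-SY5Y cells given compound then 100 nM thapsigargin to empty ER calcium; 0% = thapsigargin alone and -100% = DMSO vehicle control.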 The method, boiled down: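 SH-SY5Y cells stably expressing constitutively secreted GLuc without SERCaMP tag, exposed to compound for 19 hr, then to 100 nM thapsigargin for 4 hr at 37C. Medium luciferase was read by coelenterazine luminescence without lysis.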

Experiment [9] is described as follows: Cell Viability qHTS for small molecule stabilizers of the endoplasmic reticulum resident proteome (AID 1508629).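 Further: human SH-SY5Y neuroblastoma cells carrying the GLuc-SERCaMP reporter; compound exposure about 46 h in total before the viability read; on the % scale 0 is the no-effect control and ±100 the full control effect.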 The following applies: cell viability counter-screen, 100 nM thapsigargin for final 4 h.
A further experiment deals with Papain (Carica papaya) (UniProt P00784). As to the kind of experiment: Primary qHTS assay for inhibitors of the protease papain (AID 1645873).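 Further: papain turnover of Z-FR-AMC read as the AMC fluorescence gain over 10 min; on the % scale 0 is the no-effect control and ±100 the full control effect.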
Sequence of Papain (Carica papaya) (P00784 whole entry, looked up): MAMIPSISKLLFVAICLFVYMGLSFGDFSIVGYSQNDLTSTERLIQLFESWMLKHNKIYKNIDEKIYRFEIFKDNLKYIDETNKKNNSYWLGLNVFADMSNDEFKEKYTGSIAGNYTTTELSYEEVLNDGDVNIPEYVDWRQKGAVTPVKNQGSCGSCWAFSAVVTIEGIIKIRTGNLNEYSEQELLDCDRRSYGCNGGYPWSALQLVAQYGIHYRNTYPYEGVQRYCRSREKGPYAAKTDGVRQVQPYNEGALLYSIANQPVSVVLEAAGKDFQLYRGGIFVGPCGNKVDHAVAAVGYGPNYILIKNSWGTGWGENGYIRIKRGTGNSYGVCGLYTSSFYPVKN
Experiment [10] can be described thus: Primary qHTS for Vero E6 cytotoxicity: counterscreen for inhibitors of SARS-S pseudo-typed particle cell entry (AID 1479150; calls by dose curve).
Experiment [11] in a line: Cytotoxicity counterscreen for inhibitors of SARS-CoV-2 cell entry (AID 1645845; calls by dose curve; further: nearly all actives have a fitted effect of over 50% in size). The following applies: outcome: dose series up to 57.1 µM unless noted. The essentials: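 HEK293-ACE2 cells (Expi293F stably expressing human ACE2) seeded overnight, then compound for 1 h plus 48 h at 37C. Viability as ATP content by luminescence; normalized to wells with cells and media-only wells.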

Experiment [12] can be described thus: Primary qHTS to identify inhibitors of SARS-CoV-2 cell entry (AID 1645846; calls by dose curve; further: nearly all actives have a fitted effect of over 45% in size). The settings on record: activity change, negative = inhibition: at 57.1 µM (top of the series) unless noted. The essentials: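 Entry measured by luciferase signal 48 h after adding SARS-CoV-2-S pseudotyped MLV particles to HEK293-ACE2 cells preincubated 1 h with compounds. Normalisation: bald particles and spike particles.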

Experiment [13] can be described thus: Confirmatory qHTS for small molecule stabilizers of the endoplasmic reticulum resident proteome: Secreted ER Calcium Modulated Protein (SERCaMP) assay (AID 1508628). Further: nearly all actives have a fitted effect of over 40% in size. Further: potency means the concentration at half of the fitted maximal effect. The essentials:
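We seeded SH-SY5Y-GLuc-SERCaMP cells, added compounds (three concentrations in the primary run, eleven up to 76.6 uM in confirmation), incubated 16 h, depleted ER calcium with thapsigargin, and read luciferase 4 h later.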

A short description of experiment [14]: Primary qHTS for inhibitors of nuclear receptor binding SET domain protein 2 (NSD2) in an isogenic RCH-ACV NSD2 p.E1099K mutant (9B) (AID 1645876). Further: potency means the concentration at half of the fitted maximal effect; nearly all actives have a fitted effect of over 70% in size.

Sequence of Calcium and integrin-binding protein 1 (Homo sapiens) (Q99828 whole entry, looked up): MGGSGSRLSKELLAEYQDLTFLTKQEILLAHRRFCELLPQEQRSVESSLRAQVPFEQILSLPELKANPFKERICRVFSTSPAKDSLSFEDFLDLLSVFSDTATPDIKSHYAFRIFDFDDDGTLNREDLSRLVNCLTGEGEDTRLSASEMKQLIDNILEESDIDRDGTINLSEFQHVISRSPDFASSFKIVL

With `CC[C@H]1CN2CC[C@H]1C[C@@H]2[C@@H](O)c1ccnc2ccc(OC)cc12`, the call in [1] and in experiment [2] was inactive.

As to `COc1ccc(OC)c(C(O)C(C)N)c1` (stereo not given), the Potency entry in [3] and in [4] was “inactive” each time. Further, in experiment [5], the outcome was inactive.

Consider `O=C1C2CC=CCC2C(=O)N1SC(Cl)(Cl)Cl` (stereo not given), for which the Potency in experiment [6] and in experiment [7] was 15.2 µM (active) in each case.

`CC[C@H](C)[C@H]1O[C@]2(C=C[C@@H]1C)C[C@@H]1C[C@@H](C/C=C(\C)[C@@H](O[C@H]3C[C@H](OC)[C@@H](O[C@H]4C[C@H](OC)[C@@H](O)[C@H](C)O4)[C@H](C)O3)[C@@H](C)/C=C/C=C3\CO[C@@H]4[C@H](O)C(C)=C[C@@H](C(=O)O1)[C@]34O)O2`: the figures for the Potency in experiment [6] and in experiment [7] were 21.5 µM (active) and 12.1 µM (active), respectively.

In the case of `NC(Cc1cc(O)c(O)cc1O)C(=O)O` (stereo not given), the Potency entry in experiment [3] was “inactive”. Further, the Potency in experiment [4] is 35.5 µM (active).

As to `COc1ccc2[nH]c3c(c2c1)CCNC3`, the Potency result in [3] and in experiment [4] was “inactive” in each case. Besides, the result in experiment [5] was inactive.

Turning to `Clc1ccc(N2CC3CCC(C2)N3)nn1`, the Potency entry (in experiment [3]; in [4]; in the experiment with Papain (Carica papaya)) was “inactive” each time. For the same molecule, the molecule was called inactive in [8]. Besides, the max response in [9] is -7.5% (inactive).

For `O=C(OCCN1CCCCC1)C(O)(c1ccccc1)c1ccccc1`, the Potency result in experiment [10] was “inactive”. In addition, in [11], the molecule was classed as inactive. In addition, in experiment [12], the activity change, negative = inhibition was -28.8%.

For `Cc1ccccc1-n1c(CF)nc2ccc(N)cc2c1=O`, the Potency result in experiment [10] is “inactive”. Also, the molecule was classed as inactive in [11]. The activity change, negative = inhibition in experiment [12] is -3.31%.

`COC(=O)N1CCN(C(=O)Cc2ccc(Cl)c(Cl)c2)C(CN2CCCC2)C1` (stereo not given): the Potency entry (in [3]; in [4]; with Papain (Carica papaya)) was “inactive” throughout. Moreover, the result in experiment [5] was inactive.

With `NCC(CP(=O)(O)O)c1ccc(Cl)cc1` (stereo not given), the Potency result in [3] and in experiment [4] was “inactive” each time. Besides, the result in [5] was inactive.

Regarding `N[C@@H](Cn1ccc(=O)[nH]c1=O)C(=O)O`, in experiment [3], the Potency entry is “inactive”.

Turning to `COc1ccc2c(c1)C13CCCCC1C(C2)N(C)CC3` (stereo not given), the Potency result (in experiment [3]; in experiment [4]; in the experiment with Papain (Carica papaya)) was “inactive” each time. In experiment [8], the result was inactive. For the same molecule, in experiment [13], the Potency is 2 µM (active).

Take `CCCCCCCCCC(=O)O[C@H]1CC[C@H]2[C@@H]3CCC4=CC(=O)CC[C@]4(C)[C@H]3CC[C@]12C`: the Potency entry in experiment [10] is “inactive”. Moreover, in [11], the molecule was called inactive. The activity change, negative = inhibition in experiment [12] was -15.3%.

Consider `CC(C)CCON=O`, for which the Potency result in [10] and in [12] was “inactive” each time. The molecule was classed as inactive in experiment [11].

As for `N#C/C(=C/c1ccc(O)c(O)c1)C(N)=S`, the Potency result (in experiment [3]; in experiment [4]; with Papain (Carica papaya)) was “inactive” in each case. Also, the outcome in experiment [8] was inactive. The Potency is 10 µM (active) in experiment [13] and 8.2 µM (active) in [14].

As for `CCCCC[C@@H](O)C1C(=O)OC(C)[C@H](O)/C=C/C=C/C=C/C=C/C=C(\C)C(O)C(O)C(O)C[C@H](O)C[C@H](O)C[C@H](O)C[C@H](O)C[C@@H]1O` (stereo not given in full), in experiment [10], the Potency result is “inactive”. For the same molecule, the result in [11] was inactive. In addition, in experiment [12], the activity change, negative = inhibition was -29.9%.

In the case of `C[C@H](N)CN1CCc2ccc(Br)cc21`, the Potency entry (in experiment [3]; in experiment [4]; with Papain (Carica papaya)) was “inactive” each time. For the same molecule, the molecule was called inactive in experiment [8]. Besides, the max response in experiment [9] was -3.5% (inactive).

For the molecule `c1ccc2c(N3CCNCC3)cccc2c1`, the Potency entry in experiment [3] and in experiment [4] was “inactive” each time. In addition, the outcome in experiment [8] was inactive.

With `NCC(O)c1cc(O)c(O)cc1F` (stereo not given), the Potency entry (in [3]; in [4]; in [13]; in the experiment with Papain (Carica papaya)) was “inactive” throughout.
